The structures appear in SMILES notation. Compounds without any hit were thinned out: in the full panel of roughly 83,000, 20% have a hit.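 The endpoint reported here, percent growth, reads 100 for growth as untreated, 0 for no net growth and -100 for all cells dead.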 The source made the active and inactive calls. Rule for the calls: active = growth percent below 10; inactive = the rest.

13 compounds from PubChem BioAssay (NCI) can be followed below.

This assay relates to UACC-62 melanoma. Put plainly: NCI-60 one-dose screen, 48 h (100 = growth as untreated, 0 = no growth, -100 = all killed). Particulars: 10 µM.
For `COc1ccc(/C=C2\CCCC3=C2NC(N)=NC3c2ccc(OC)cc2)cc1` (stereo not drawn), the growth was 68% (inactive).
Consider `CN(C)CCCOc1cccc(NC2=C(Cl)C(=O)C(Nc3cccc(OCCCN(C)C)c3)=C(Cl)C2=O)c1`, for which the growth is -72.9% (active).
The value for `N#CC1=C(N)Oc2cc(N)ccc2C1c1cccnc1` (stereo not drawn) was 101% (inactive).
The value for `COc1cc(/C=C/c2cc(/C=C/c3ccc(O)c(OC)c3)n(C(=O)Nc3ccc(C)cc3)n2)ccc1O` was -0.493% (active).
The value for `Cc1ccc(-n2nnnc2N)c(C)c1` was 96.4% (inactive).
Regarding `CCCCN(CCCC)C(=O)[C@H](CC)[C@@H]1CC[C@@H](C)[C@@H]([C@H](C)[C@@H](O)[C@@H](C)C(=O)[C@H](CC)C2O[C@]3(C=C[C@@H](O)[C@]4(CC[C@@](C)([C@H]5CC[C@](O)(CC)[C@H](C)O5)O4)O3)[C@H](C)C[C@@H]2C)O1` (stereo partly drawn), the growth was 12.2% (inactive).
The value for `COc1ccc2c(c1)C(=O)/C(=C/c1ccc([N+](=O)[O-])o1)O2` was -89% (active); that for `Cc1ccc(S(=O)(=O)N(C)CCCCCC(=O)O)cc1` was 106% (inactive); that for `NC1=NC(c2ccc(Cl)cc2)C2=C(N1)/C(=C/c1ccc(Cl)cc1)CCC2` (stereo not drawn) was 74.4% (inactive).
The value for `S=C(NCc1ccccc1)NCc1ccccc1` was 102% (inactive).
`COc1cc2cc(Oc3ccc(NC(=O)c4ccccc4)cc3)c(C)nc2cc1OC`: the growth was 95.9% (inactive).
The value for `Cc1c(Cl)cccc1NC(=O)CN1CCOCC1` was 103% (inactive); that for `C=CCN(CC=C)C(=O)[C@H](CC)[C@@H]1CC[C@@H](C)[C@@H]([C@H](C)[C@@H](O)[C@@H](C)C(=O)[C@H](CC)C2O[C@]3(C=CC(=O)[C@]4(CC[C@@](C)([C@H]5CC[C@](O)(CC)[C@H](C)O5)O4)O3)[C@H](C)C[C@@H]2C)O1` (stereo partly drawn) was 10.7% (inactive).
